# Data taken from ChEMBL document CHEMBL1157539, “Thousands of chemical starting points for antimalarial lead identification” (Nature, 2010).
# Several values for one entry are separate records, joined by “and”; a condition that tells them apart may be missing. Identical values can stand only once. The campaign covered roughly 13,000 compounds. Fewer than 10 showed an effect of 50% or more. These entries were drawn from the full list.
# Test system: Plasmodium falciparum
# Assay: GSK_TCMDC: Inhibition of Plasmodium falciparum 3D7 LDH activity, using an LDH reporter assay. Test compounds present at 2uM
# Format: functional, organism-based
row,SMILES,inhibition
1,c1ccc(-c2ccc(-c3csc(Nc4ccncc4)n3)cc2)cc1,3%
2,Cc1ccc2nc(C)cc(N/N=C/c3ccc([N+](=O)[O-])o3)c2c1,0%
3,O=C(Nc1ccsc1)Nc1cccc(-c2cccc(-c3nc4cc(F)ccc4[nH]3)c2)c1,2%
4,OCC(c1ccccc1)n1c(COc2ccc(Cl)cc2)nc2c(OCCCN3CCCCC3)cccc21 (centres undefined),0%
5,CCN1CCC(N(Cc2ccc(-c3ccc(C(F)(F)F)cc3)cc2)C(=O)Cn2c(CCc3cccc(F)c3F)cc(=O)c3c2CCCC3)CC1,0%
6,COc1ccc2c(NN=Cc3cccc(F)c3)ccnc2c1,0%
7,N#Cc1ccc(N2CCN(Cc3cccc(-c4ccc(-c5nc6cc(C(F)(F)F)ccc6[nH]5)cc4)c3)CC2)nc1,0%
8,Nc1nc(N)c2c(ccc3[nH]c(-c4ccccc4Cl)nc32)n1,0%
9,C=CCc1cccc(OC)c1OCCCON1C(=N)N=C(N)NC1(C)C,0%
10,CC(C)CCn1c(Sc2ccc(C#N)c([N+](=O)[O-])c2)nnc1-c1ccc(Cl)cc1,0%
11,Cc1n[nH]c2ccc(-c3ccc4nccc(N5CCC(N)CC5)c4c3)cc12,0%
12,CCOc1ccc2c(=NN=Cc3ccccc3F)cc(C)[nH]c2c1,0%
13,COc1cc(CN=C(S)NN=C(C)c2ccccn2)cc(OC)c1OC,0%
14,COc1ccc2c(c1)CC(C)(C)NC2CCCCCCCCC1NC(C)(C)Cc2cc(OC)ccc21 (centres undefined),0%
15,CCCC(=O)c1cnc2c(OCCCc3c[nH]cn3)cccc2c1Nc1c(C)cccc1C,3%
16,CC[C@H](N/C(=N\c1ccc(-c2ccccc2)cc1)Nc1ccc(C#N)cc1O)c1ccccc1,4%
17,COc1c(Br)cc(Br)cc1-c1ccc(CN2CC3CCC2CC3)[nH]1,0%
18,CCCCCCN1CCC(NCc2ccc(Cl)cc2)CC1,0%
19,COc1cc(NC(=O)c2sc(-c3ccc(Cl)cc3)cc2NC(=O)c2cccc(N(C)C)c2)ccc1OCCN1CCCC1,0%
20,CCN(C1CCCCC1)S(=O)(=O)c1ccc(OC)c(N2CCN(C(=O)C(Cl)(Cl)Cl)CC2)c1,3%
21,O=C(NCCCN1CCOCC1)c1cccc(Nc2nccc(Nc3ccc(Oc4ccccc4)cc3)n2)c1,0%
22,CCC(=O)N(c1ccccc1)C1CCN(CCCC(NC(=O)c2cc(C(F)(F)F)cc(C(F)(F)F)c2)c2ccc(Cl)c(Cl)c2)CC1 (centres undefined),0%
23,O=C(/C=C/c1ccc(-c2nc3ccc(Cl)cc3[nH]2)cc1)NC1CCN(Cc2ccccc2)CC1,0%

row,SMILES,inhibition
1,CN(C)c1ccc(-c2csc(C(=O)NC3CCN(CCC(C)(C)C)C3)c2)cc1 (centres undefined),2%
2,NC(=O)c1cccc(C(=O)Nc2cccc(-c3cccc(-c4nc5cc(F)ccc5[nH]4)c3)c2)c1,1%
3,Cc1ccc(Cl)c2sc(N3CCN(C(=O)c4ccc([N+](=O)[O-])o4)CC3)nc12,0%
4,O=C(c1ccc([N+](=O)[O-])o1)N1CCN(c2nc3c(F)cc(F)cc3s2)CC1,0%
5,O=C(/C=C/c1ccc(I)cc1)NCCCCCN1CCC(c2c[nH]c3ccc(O)cc23)CC1,2%
6,CN1CCN(CC(=O)Nc2cccc(-c3ccc(-c4nc5cc(F)ccc5[nH]4)cc3)c2)CC1,6%
7,CCN(CC)CCN(CCN(CC)CC)c1ccc(-c2nc3cc(Cl)c(Cl)cc3[nH]2)cc1,2%
8,Cc1ccc(-c2nc3cc(C(=O)NC4CCC(N5CCCc6ccc(C#N)cc6C5)CC4)ccc3[nH]2)cc1 (centres undefined),0%
9,CN(CCc1ccccn1)Cc1ccc(-c2ccc(-c3nc4ccccc4[nH]3)s2)cc1,6%
10,CC(C)(C)OC(=O)NCc1ccc(Nc2nnc(-c3cccc(C(=O)NCCC(c4ccccc4)c4ccccc4)c3)o2)cc1,0%
11,FC(F)(F)c1ccc2[nH]c(-c3cccc(-c4ccc(CNCC5CCCO5)cc4)c3)nc2c1 (centres undefined),0%
12,NCC1CCCN1Cc1cccc(-c2ccc(-c3nc4cc(C(F)(F)F)ccc4[nH]3)s2)c1 (centres undefined),0%
13,O=c1sn(-c2csc3ccccc23)c2ccccc12,0%
14,COc1cc(NC(=O)C(c2ccc(Cl)cc2)C(C)C)cc(OC)c1 (centres undefined),0%
15,CC1(C)NC(N)=NC(=N)N1OCCCc1c(Cl)cccc1Cl,3%
16,Cn1cc(Br)c(-c2cccc(Nc3ccnc4cc(-c5nccs5)ccc34)c2)n1,0%
17,CC1(C)[C@H]2CC[C@@H](CNc3nc(NCCc4c[nH]cn4)nc(Nc4ccc(Oc5ccccc5)cc4)n3)[C@@H]1C2,3%
18,O=C(CC1NC(=O)c2ccccc21)Nc1ccc(-c2ccc(-c3nc4cc(C(F)(F)F)ccc4[nH]3)cc2)cc1 (centres undefined),0%
19,CC(C)CNCc1ccc(-c2cccc(-c3nc4ccccc4[nH]3)c2)cc1,0%
20,Cc1cc2ccccc2n1CC(=O)N1CC(C(=O)N2CCCCC2)Oc2ccccc21 (centres undefined),2%
21,CC1(C)CCC(C)(C)c2c1ccc(C1CCN(CCCCNC(=O)c3ccc(-c4ccc(C#N)cc4)cc3)CC1)c2O,7%
22,c1cc(-c2ccc(CN3CCN(c4ccncc4)CC3)cc2)cc(-c2nc3ccccc3[nH]2)c1,0%
23,FC(F)(F)c1ccc2[nH]c(-c3ccc(-c4ccc(CNCc5cnn(-c6ccccc6)n5)cc4)cc3)nc2c1,0%

row,SMILES,inhibition
1,OCc1ccc(-c2cncc(Nc3cccc(Cl)c3)c2)cc1,0%
2,CNCCNCc1ccc(-c2ccc(-c3nc4cc(F)ccc4[nH]3)s2)cc1,2%
3,CC(C)CCNC(=N)Nc1ccc(OCCCCCOc2ccc(NC(=N)NCCC(C)C)cc2)cc1,6%
4,CCOC(=O)c1ccc(NC(=O)Nc2cccc(-c3cccc(-c4nc5cccc(C)c5[nH]4)c3)c2)cc1,0%
5,CC(=NNc1nc2ccccc2s1)c1ccccn1,0%
6,Cn1cccc1C(=O)C(=O)Nc1ccc(-c2ccc(-c3nc4cc(F)ccc4[nH]3)cc2)cc1,0%
7,COC(=O)c1cccc(CNCc2cccc(-c3cccc(-c4nc5cc(C(F)(F)F)ccc5[nH]4)c3)c2)c1,6%
8,COc1ccc2nccc(N/N=C/c3cccc([N+](=O)[O-])c3)c2c1,0%
9,CC(Cl)=CCc1c(C)nc2c(ccc3ccccc32)c1O,8%
10,Cc1cccc2nc(-c3ccc(-c4cccc(NC(=O)Nc5ccccc5)c4)cc3)[nH]c12,9%
11,CCOc1ccc2[nH]c(C)cc(=NN=Cc3cccc(F)c3)c2c1,0%
12,COc1ccc2nc3cc(Cl)ccc3c(NCCCCCCNc3c4ccc(Cl)cc4nc4ccc(OC)cc34)c2c1,0%
13,c1ccc(-c2ccc(CNCc3ccc(-c4cccc(-c5nc6ccccc6[nH]5)c4)cc3)s2)nc1,0%
14,CN(C)c1ccc(CN2CCCCC(NC(=O)c3cc(-c4ccccc4Cl)cs3)C2)cc1 (centres undefined),0%
15,N=C(N)Nc1ccc(CCc2ccc(NC(=N)N)cc2)cc1,0%
16,COc1ccc2nccc([C@@H](O)CN3CCC(NC(=O)/C=C/c4ccc5ccccc5n4)CC3)c2c1,1%
17,N#Cc1ccc(N/C(=N\c2ccc(-c3ccccc3)cc2)NCCc2c[nH]c3ccccc23)c(O)c1,6%
18,Cc1cccc2nc(-c3cccc(-c4ccc(CNCCNC(=O)c5ccnn5C)cc4)c3)[nH]c12,0%
19,NC1CCCN(Cc2ccc(-c3ccc(-c4nc5cc(F)ccc5[nH]4)s3)cc2)C1 (centres undefined),1%
20,COc1ccccc1CCNc1nc(C)cc(N[C@@H](Cc2ccccc2)C(=O)NCCOc2ccccc2)n1,4%
21,O=C(Cn1c(SCc2cccc(F)c2F)cc(=O)c2ccccc21)N(CCn1ccnc1)Cc1ccc(-c2ccc(C(F)(F)F)cc2)cc1,0%
22,O=C(Nc1ccc(Cn2ncc(N3CCCNCC3)c(Cl)c2=O)cc1)Nc1ccc(-c2ccccc2)cc1,0% and 8%
23,O=C(OCc1ccccn1)c1nc2ccccc2[nH]1,0%

row,SMILES,inhibition
1,O=C(NCc1cccs1)[C@H](Cc1ccccc1)Nc1ccnc(NCCc2ccccc2)n1,0%
2,Cc1cc(N2CCCC2)nc(NC(=N)Nc2cccc(C(F)(F)F)c2)n1,1%
3,Cn1ncc2ccc(Nc3nccc(-c4ccc5c(c4)c(N)nn5C)n3)cc21,0%
4,Cn1c(Cc2ccccc2)nnc1Sc1ccc(C#N)c([N+](=O)[O-])c1,0%
5,O=C(NCCN1CCCC1)c1cccc(-c2ccc(-c3nc4cc(F)ccc4[nH]3)cc2)c1,0%
6,CCOc1ccc2nc3cc(NC(=O)c4ccco4)ccc3c(N)c2c1,0%
7,Cc1cccc2nc(-c3ccc(-c4cccc(CN5CCN(c6ccncc6)CC5)c4)s3)[nH]c12,6%
8,Cc1ccc(CN2CCN(Cc3cccc(NC(=O)c4cccs4)c3)CC2)cc1C,2%
9,CCN(CC)CCCC(C)Nc1c2ccccc2nc2c1ccc1ccccc12 (centres undefined),3%
10,CCOc1ccccc1NC(=O)C(Sc1nc(C)cc(C)c1C#N)c1ccccc1 (centres undefined),0%
11,O=C(/C=C/c1ccc(Cl)c(Cl)c1)NCCCCCN1CCC(CCNC(=O)Cc2ccc(Cl)cc2)CC1,0%
12,COc1ccc(CN2CCCN(Cc3cccc(NC(=O)c4ccc(Cl)c(Cl)c4)c3)CC2)cc1,5%
13,CCN(CCCN1CCCCC1)c1cc(C)nc(Nc2cccc(C(F)(F)F)c2C)n1,0%
14,COc1ccc2nc3cc(Cl)ccc3c(NCCCCNc3c4ccc(Cl)cc4nc4ccc(OC)cc34)c2c1,6%
15,CS(=O)(=O)NCCCNCc1cccc(-c2ccc(-c3nc4ccccc4[nH]3)s2)c1,6%
16,O=C(NCc1ccc(F)cc1)Nc1ccc(-c2cccc(-c3nc4cc(C(F)(F)F)ccc4[nH]3)c2)cc1,3%
17,O=C(Nc1cccc(C(F)(F)F)c1)c1ccc(S(=O)(=O)NCC2CCN(CC3CCCCC3)CC2)cc1,0%
18,N[C@@H](Cc1cc(I)c(Oc2ccc(O)c(C(=O)O)c2)c(I)c1)C(=O)O,0%
19,CC(C)CNCc1ccc(-c2ccc(CNC3CCN(Cc4ccccc4)CC3)cc2)cc1,4%
20,CC1(C)N=C(N)N=C(N)N1c1ccc(Cl)cc1,0%
